# Measured values taken from ChEMBL document CHEMBL3988442, “University of Dundee, Small-Polar-MMV Screening Library” (2021).
# The campaign covered roughly 69,000 compounds. About 950 (1.4%) showed an effect of 50% or more. The full list was thinned out, with strong results kept by preference.
# Test system: Mycobacterium tuberculosis
# Assay: Cornell M. t heat shock assay; note: in the data most compounds retested in dose-response had high values
# Format: functional, organism-based
# Design: dose or concentration left out as unconfirmed
row,SMILES,Percent Effect
1,O=C(c1ncccn1)N1C[C@@H]2COC[C@]2(COc2cccnc2)C1,26.01%
2,N#Cc1nc(COc2ccc3c(c2)OCO3)oc1NC1CCCCC1,5.438%
3,O=C(NCc1ccco1)Nc1cccc(S(=O)(=O)C(F)F)c1,31.42%
4,Cc1ccc2nc(C3CCCN3Cc3nnc(C)s3)[nH]c2c1 (stereo not given),-8.638%
5,Cc1cnc(Nc2nccnc2C2CCN(C)CC2)s1,16.42%
6,COCC1c2nnn(CC3CC3)c2CCN1C(=O)c1cc(C)on1 (stereo not given),9.302%
7,COc1cc(C(=O)Nc2c(C)noc2C)ccc1C,-2.052%
8,COCCN(Cc1sccc1C)Cc1nccn1CCOC,-20.4%
9,Cc1cc(NCc2nnc3n2CCC3)n2nc(C)c(C)c2n1,-14.51%
10,COCc1nc2cc(NCc3ccncc3)ccc2o1,47.84%
11,CCc1cnc(N2CCC3(CC2)CN(c2cccnc2)C(=O)CO3)nc1.O=C(O)C(F)(F)F,-15.98%
12,Cc1nc(-n2nc(-c3cccs3)cc2N)[nH]c(=O)c1C,103.7%
13,O=C(c1csc2nc(-c3ccc(Cl)cc3)cn12)N1CCCC(CO)C1 (stereo not given),17.74%
14,CC(C)c1nc(CC(=O)Nc2nc(CN3CCCCCC3)cs2)cs1,104.4%
15,c1cc(-c2nc3c(c(NCCn4ccnn4)n2)CCNCC3)ccn1,-28.7%
16,O=C(N1CCCC1)N1CC[C@H]2[C@H]1CCN2c1ncccn1.O=C(O)C(F)(F)F,-10.67%
17,COc1cccc(C(=O)N2C[C@H]3CC[C@@H]2CN(Cc2cscn2)C3)c1,-27.99%
18,CSc1ncccc1C(=O)Nc1ccc(Cn2ccccc2=O)cc1,5.912%
19,CN(C)C(=O)N1C[C@@H]2CC[C@H](C1)N(S(=O)(=O)c1cccnc1)C2,-21.11%
20,Cc1noc(COCC(=O)Nc2ccc(Br)c(C)n2)n1,3.251%
21,c1ccc(O[C@H]2C[C@@H]3CN(Cc4cnccn4)C[C@@H]3C2)cc1,-8.402%
22,O=C(C1CCCO1)N1CCc2ncnc(NC3CCC3)c2CC1.O=C(O)C(F)(F)F (stereo not given),-8.605%
23,O=C(O)C(F)(F)F.O=C(O)C(F)(F)F.O=c1ccc2c(n1Cc1cccnc1)CCN(Cc1ccoc1)CC2,-14.95%
24,COCCCNC(=O)c1cc(-c2cnc(N(C)C)nc2)cn1CC1CC1.O=C(O)C(F)(F)F,0.3583%
25,CCC[C@@H]1CN(C(=O)c2cc3ccccc3s2)C[C@H]1NS(C)(=O)=O,11.11%
26,Cc1ccc(CNCC(C)Oc2ccccn2)cc1.Cl (stereo not given),-12.77%
27,Cc1ccc(CN2CCC3(CC2)C(=O)Nc2ccccc23)s1.O=C(O)C(F)(F)F,0.7618%
28,Cn1ccc(C(=O)N2CCCC(c3cc(O)n(C)n3)C2)n1 (stereo not given),-7.619%

row,SMILES,Percent Effect
1,CN(CCc1ccncc1)Cc1nccn1Cc1ccccc1,9.887%
2,O=C(O)C(F)(F)F.c1cnc(NCc2nnn3c2CN(Cc2ccsc2)CCC3)nc1,-34.33%
3,COCc1ncn2c1CN(C(=O)c1cccc3cccnc13)CC2.O=C(O)C(F)(F)F,-14.48%
4,CN(C)S(=O)(=O)N1CCO[C@H]2[C@H](Oc3cccnc3)CC[C@@H]21.O=C(O)C(F)(F)F,-23.12%
5,COCCCN(CCOC)Cc1nc2c(cnn2C)c(=O)[nH]1,18.48%
6,CC[C@]12CN3C[C@](CC)(CN(C1)C3c1[nH]c(=O)[nH]c(=O)c1C)C2=O (stereo not given in full),72.7%
7,Nc1cc(N2CCCC(COc3ccc(F)cc3)C2)nc(N)n1 (stereo not given),0.7864%
8,Cc1ccc(C(=O)N2CCC3(CC2)CN(c2ccccn2)CCO3)cc1.O=C(O)C(F)(F)F,-9.264%
9,O=C(Nc1ccc(F)cc1)C1CCc2ccccc2N1 (stereo not given),1.641%
10,CN(C)CCCNCCC(c1ccccc1)C1CCOC(C)(C)C1.O=C(O)C(=O)O (stereo not given),21.84%
11,Cn1cc(-c2nc(CNCCn3cccn3)cs2)cn1,-4.068%
12,Cc1csc(NC(=O)c2cnc(C3CCCN(C)C3)cn2)n1 (stereo not given),23.5%
13,COCCN1CCC(CNCc2c[nH]nc2C(C)(C)C)CC1,-7.94%
14,CN1CC(=O)N(c2ccccc2)CC12CCN(CC1CCOCC1)C2.O=C(O)C(F)(F)F.O=C(O)C(F)(F)F (stereo not given),3.802%
15,CCN(Cc1c(F)cccc1Cl)c1cc(C2CCNCC2)nc(C)n1,69.57%
16,O=C1CCNC(=O)N1CC(=O)N1CCC1c1ccc(F)cc1 (stereo not given),51.34%
17,Cl.c1cnc(Nc2cncc(C3CCCN3)n2)cn1 (stereo not given),54.88%
18,COc1ccc2c(c1)CN(Cc1nc3ccsc3c(=O)[nH]1)CC2,63.99%
19,Cc1cnn(CCNCc2csc(-c3ccc(C(N)=O)cc3)n2)c1,-3.906%
20,CS(=O)(=O)NCc1cn2c(n1)CN(Cc1cccnc1)CC2.O=C(O)C(F)(F)F.O=C(O)C(F)(F)F,42.6%
21,Cc1ccc(CN2CCC3(CC2)C(=O)N(C)c2ccccc23)s1.O=C(O)C(F)(F)F,67.96%
22,Cc1sc2nc(CCN)nc(N(CCN(C)C)CC3CCCO3)c2c1C (stereo not given),-25.67%
23,CC(C)n1nccc1NC(=O)CN1CCc2sccc2C1,-0.741%
24,Cc1cccc(CN2CC[C@H]3O[C@H](C(=O)Nc4cnccn4)CC[C@H]32)n1.O=C(O)C(F)(F)F.O=C(O)C(F)(F)F,-10.98%
25,Cc1cnc(NS(=O)(=O)c2cccc(C#N)c2)s1,-32.7%
26,CCc1cc(NCCNc2ccncc2C)n2nc(C)c(C)c2n1,10.67%
27,O=C(Cn1c(=O)oc2ccccc21)NCC(O)c1ccc2c(c1)CCO2 (stereo not given),-3.535%
